Screens deposited in PubChem BioAssay by National Center for Advancing Translational Sciences (NCATS).
ClpP mod: qHTS Assay for Activators of ClpP | purified B. subtilis ClpP, FRET peptide cleavage, 20 min | Potency, µM (highest dose often 57.5 µM), without a hit: at the top dose activity change, negative = active | 1.9% of 340,000 active; active = well fitted falling curve with a large enough effect; inconclusive = small, poorly fitted or top-dose-only effect; inactive = no such curve, though single readings can be large or run the other way; also: potency is read from the fitted curve at half-maximal effect; the source files actives as falling curves though it sought activators and does not explain the sign; nearly all actives have a fitted effect of over 65% in size
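Buffer: 100 mM Tris/HCl pH8, 100 mM KCl, 0.05% low protease BSA, 2.5% glycerol, 0.01% Tween-20. ClpP 10 microg/mL final; 20 min RT; delta FRET normalized to ADEP and DMSO controls.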
HEK293 tox: cytotoxicity in counter-screen for GLP-1R inverse agonists; HEK293 cAMP-luciferase reporter cells, luminescence, 24 h; Potency, µM (series often up to 38.3 µM), for the others: top-dose activity change, negative = inhibition, hits mostly inhibitors; 0.13% of 410,000 active; AID 624418;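 also: loss of luciferase light is scored as toxicity; potency is read from the fitted curve at half-maximal effect; % is scaled to controls: 0 for no effect and ±100 for the full control effect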
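To flag toxic compounds, the library was rerun on cells for 24 hr at 37 deg C and 5% CO2. Viability-linked luminescence was captured 12 min after adding luciferase detection reagent.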
GLP1R ag: GLP-1 receptor (human) agonism | Potency, µM (doses to about 45.6 µM), without a hit: at the highest dose activation, hits mostly activators | 0.007% of 380,000 active | HEK293 GLP-1R CRE-luciferase, luminescence, 4-6 h; cells express a hypersensitive GLP-1R form | AID 624172; also: potency is read from the fitted curve at half-maximal effect; % of control where 0% means no effect
DRD3 agonist: D3 dopamine receptor (human) agonism; max activation, %; D3R DiscoveRx beta-arrestin cells, luminescence, 90 min; AID 652048; 0.58% of 410,000 active; in the data active = max activation above about 30%; also: 0% is about no effect
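Cells at 1500/well, incubated overnight, then treated with pinned compounds (dopamine as control) for 90 min at 37 degrees C. DiscoveRx reagent added for 30 - 60 minutes at room temperature; luminescence read.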
D3 antag: D3 dopamine receptor (human) antagonism; max response, negative = inhibition, %; D3R cells, DiscoveRx beta-arrestin luminescence, antagonist mode; hits give low values; AID 652054; 2.5% of 360,000 active; P35462; in the data active = max response below about -50%; inconclusive = no clear call, values can overlap the other calls; also: % is scaled to controls: 0 for no effect and ±100 for the full control effect
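Cells expressing the human receptor were seeded at 1500 cells/well, incubated overnight at 37 degrees C in 5% CO2, then exposed to library compounds with dopamine controls for 90 minutes at 37 degrees C before luminescent detection.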
GLP1R inv ag: inverse agonists of human GLP-1 receptor | P43220 | HEK293 GLP-1R CRE-luciferase, luminescence, 24 h; GLP-1R form is constitutively active | Potency, µM (series often up to 38.3 µM), for inactives: at the highest dose activity change, negative = inhibition, hits mostly inhibitors | 1.6% of 410,000 active | AID 624417; also: potency is read from the fitted curve at half-maximal effect; % is scaled to controls: 0 for no effect and ±100 for the full control effect; nearly all actives have a fitted effect of over 55% in size
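Using stably transfected HEK293 (constitutively active GLP-1R, cAMP-luciferase reporter), compounds were incubated 24 hr and luciferase measured by luminescence.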
The depositor's hits bear a star; ? = inconclusive; · = no result given; [ ] = another dose, or the depositor's remark. Hits are enriched below; roughly 5.7% of the tested compounds scored in any of these assays. Unless noted, calls follow the shape of the dose curve; as a rule, active = well fitted curve in the direction sought with a large enough effect; inconclusive = small, poorly fitted or top-dose-only effect, or another doubt; inactive = no such curve, though single readings can be large; an effect the other way counts as inactive or inconclusive.

SMILES	ClpP mod	HEK293 tox	GLP1R ag	DRD3 agonist	D3 antag	GLP1R inv ag
Cc1ccc(S(=O)(=O)N2CCC(C(=O)NCC3CCCCC3)CC2)cc1	·	5%	7%	-15	-65*	?
Cc1cc(C)cc(NC(=O)CSc2oc(-c3cccs3)nc2S(=O)(=O)c2ccccc2)c1	-11%	-20%	·	13	·	16%
Cc1cc(C)cc(NC(=O)C(=S)NCc2ccccc2)c1	·	1%	-3%	-13	?	11µM*
NS(=O)(=O)c1ccc(NC(=S)N2CCN(c3ccc(Cl)c(Cl)c3)CC2)cc1	-3%	-7%	-11%	1	31	-25%
CCc1ccc(-n2nc(CO)c(C(=O)NCc3cccnc3)n2)cc1	?	-4%	·	2	·	?
COc1cc2c(cc1OC)C1CC(=O)C(CC(C)C)CN1CC2 (configuration not stated)	-2%	-3%	?	-36	5	31%
COc1ccc(Cl)cc1NC(=O)NCC1CCN(C(=O)OC(C)(C)C)CC1	-7%	-12%	1%	-45	-73*	?
CC(C)c1nc2oc3c(NCc4cccnc4)ncnc3c2c2c1CCC2	14µM*	5%	24%	2	8	73%
O=C(/C=C/c1cccc([N+](=O)[O-])c1)c1ccc([N+](=O)[O-])o1	0%	-21%	-12%	-63	-137*	15%
COc1ccc(C(CNC(=O)CSc2ccc(Br)cc2)N2CCOCC2)cc1 (configuration not stated)	·	-7%	12%	-17	-15	?
COc1ccc(C(=O)O/N=C(\N)Cc2ccc(Cl)c(Cl)c2)cc1OC	0%	5.6µM*	-24%	3	0	?
O=C(NCc1cccc(Cl)c1)c1cc(COc2ccc3ncccc3c2)on1	·	-5%	12%	4	-20	10µM*
COc1ccccc1Nc1nc2cc(C)ccc2cc1C#N	·	13%	3%	4	16	17%
Cc1cccc(CNC(=O)c2ccc3c(c2)c(C)c(C)n3Cc2ccccc2)c1	-28%	-4%	·	-6	·	?
CC(=O)Nc1cccc(N2C(=O)CC(N3CCC(C(=O)N4CCCCC4)CC3)C2=O)c1 (configuration not stated)	-2%	21%	0%	4	-59*	10%
COc1ccc2[nH]c3c(N4CCC(O)(c5cccc(C(F)(F)F)c5)CC4)ncnc3c2c1	32µM*	-30%	-13%	7	-11	?
CCN(CC)CC(=O)Nc1sc(C)cc1C(=O)c1ccccc1	-2%	-4%	30%	0	11	?
Cc1csc2c(NC3CCN(Cc4ccccc4)CC3)ncnc12	·	-24%	6%	-21	-81*	?
CCCOC(=O)c1c(NC(=O)/C=C/c2cnn(C)c2C)sc(C(=O)OC)c1C	-6%	-4%	-9%	17	-77*	0%
O=C(NCCN1CCN(c2ccccc2F)CC1)C1CC(=O)N(C2CCCC2)C1 (configuration not stated)	0%	-10%	4%	-9	-66*	-14%
O=S(=O)(c1ccccc1C(F)(F)F)N1CCN(c2nc(-c3ccccc3)nc3ccccc23)CC1	-11%	·	·	·	·	·
O=C1CCCC2=C1C1(CCCCC1)N=C(Nc1nc3ccccc3s1)N2	-10%	-9%	-1%	10	43	-31%
Cc1ccc(-c2nc3ccc(C)cn3c2Cc2ccccc2C(F)(F)F)cc1	4%	-24%	-1%	-16	-13	?
CCCCNC(=O)[C@@H]1CSC2c3ccccc3C(=O)N21 (some centres not stated)	·	18%	15%	-6	39	4%
CCCCCCOc1ccc(/C=C/C(=O)Nc2sc3c(c2C(=O)OC)CCC3)cc1OC	-8%	?	·	-37	·	?
SMILES	ClpP mod	HEK293 tox	GLP1R ag	DRD3 agonist	D3 antag	GLP1R inv ag
CC(Oc1ccc(C(C)(C)C)cc1)c1ccnc2nc(/N=C/N(C)C)nn12 (configuration not stated)	28µM*	-18%	14%	-10	7	-6%
COCCNC(=O)CSc1ccc(-c2nc3ccccc3[nH]2)cn1	4%	-13%	1%	-3	1	8%
O=C(Nc1ccccc1)Nc1cccc(C(F)(F)F)c1	·	-12%	-1%	4	15	?
CCOC(=O)C1(C)C=C(Nc2ccc(C)cc2)C(=O)N1c1ccccc1 (configuration not stated)	0%	1%	0%	5	·	0%
O=C1c2cccc(Cl)c2C(=O)c2c1cccc2N1CCCC1	0%	?	10%	-3	-19	6.3µM*
O=C(C[n+]1ccc2ccccc2c1)c1ccc(F)cc1	68%	·	·	·	·	·
CN1CCN(c2ccc(NC(=O)c3ccc(C#N)cc3F)cc2Cl)CC1	·	-17%	0%	-5	-57*	?
CCCNC(=O)c1ccc2c(=O)c(O)c(-c3cccc(Br)c3)[nH]c2c1	-7%	0%	-1%	3	0	?
CN1/C(=C\C(=O)Nc2cccc(Cl)c2)C(C)(C)c2ccccc21	·	?	11%	-2	6	5µM*
CC[C@@]12C(=O)N(c3ccc(OC)cc3)C(=O)N1[C@H](c1ccc(Cl)cc1)[C@@H]1C(=O)N(C3CCCCC3)C(=O)[C@@H]12	-2%	4%	-1%	-41	-57*	?
CC1COc2c(N3CCN(C)CC3)c(F)cc3c(=O)c(C(=O)O)cn1c23 (configuration not stated)	4%	3%	0%	-93	-100*	2%
CC(C)(C)OC(=O)N(CCc1ccccc1)Cc1ccc(OCc2cccc(NC(=O)/C=C/c3ccccc3)c2)cc1	-13%	1%	0%	-1	-11	?
CCC(Sc1nc2ncccc2[nH]1)C(=O)Nc1ccccc1F (configuration not stated)	-2%	1%	·	-19	·	12%
Cc1ccc(NC(=O)Cc2ccc(-n3c(C)nc4cccnc43)cc2)cc1C	-2%	-3%	·	-8	·	-20%
O=C(COC(=O)Cc1n[nH]c(=O)c2ccccc12)NNC(=O)c1ccc(Cl)cc1	0%	-23%	-11%	-26	-131*	0%
